Source: PubChem BioAssay (NCATS)
Results filed as inconclusive are left out. Activity calls are given as the source filed them. The call rests on the fitted dose curve; in most records, active means well fitted cell-killing curve with a large enough effect; inconclusive means small, poorly fitted or top-dose-only effect, or effect the other way; inactive means flat fitted curve, though single readings scatter.

How the values were obtained:
Assay in all cases: Primary qHTS to identify gynecologic anti-cancer compounds using libraries of approved drugs and bioactive compounds (AID 1345084); further: nearly all actives have a fitted effect of over 55% in size
C33A = settings: Gynecologic cancer cell panel viability, ATPlite luminescence, 48 h; series mostly up to 57.5 µM
In short: (§1)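 Five-concentration response, 48 h; readout is ATP-driven luciferase luminescence.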

CAOV3 = settings: Gynecologic cancer cell panel viability, ATPlite luminescence, 48 h; series mostly up to 57.5 µM
In short: as §1

CASKI = settings: Gynecologic cancer cell panel viability, ATPlite luminescence, 48 h; series mostly up to 57.5 µM
In short: as §1

Es-2 = settings: Gynecologic cancer cell panel viability, ATPlite luminescence, 48 h; series mostly up to 57.5 µM
In short: as §1

HeLa = settings: Gynecologic cancer cell panel viability, ATPlite luminescence, 48 h; series mostly up to 57.5 µM
In short: as §1

Hek293T = settings: Gynecologic cancer cell panel viability, ATPlite luminescence, 48 h, control line for the selectivity index; series mostly up to 57.5 µM
In short: as §1

JEG-3 = settings: Gynecologic cancer cell panel viability, ATPlite luminescence, 48 h; series mostly up to 57.5 µM
In short: as §1

OV90 = settings: Gynecologic cancer cell panel viability, ATPlite luminescence, 48 h; series mostly up to 57.5 µM
In short: as §1

PA-1 = settings: Gynecologic cancer cell panel viability, ATPlite luminescence, 48 h; series mostly up to 57.5 µM
In short: as §1

SKOV3 = settings: Gynecologic cancer cell panel viability, ATPlite luminescence, 48 h; series mostly up to 57.5 µM
In short: as §1

Tov-21-G = settings: Gynecologic cancer cell panel viability, ATPlite luminescence, 48 h; series mostly up to 57.5 µM
In short: as §1

Tov112D = settings: Gynecologic cancer cell panel viability, ATPlite luminescence, 48 h; series mostly up to 57.5 µM
In short: as §1
On the % scale 0 is the no-effect control and ±100 the full control effect.

COc1ccc([C@@]2(O)c3c(ccc4c3OC(C)(CCC=C(C)C)C=C4)NC(=O)[C@@H]2OC)cc1 (stereo partly drawn)
inactive: Potency (C33A) | Potency (CAOV3) | Potency (CASKI) | Potency (Es-2) | Potency (HeLa) | Potency (Hek293T) | Potency (JEG-3) | Potency (OV90) | Potency (PA-1) | Potency (SKOV3) | Potency (Tov-21-G) | Potency (Tov112D)

COC1CC(O[C@H]2CC[C@@]3(C)C(CCC4C3[C@H](OC(C)=O)[C@@H](OC(=O)/C=C/c3ccccc3)[C@]3(C)C(C(C)=O)CC[C@]43O)C2)OC(C)C1OC1CC(OC)C(OC2CC(OC)C(OC3OC(C)C(OC4OC(CO)C(O)C(O)C4O)C(OC)C3O)C(C)O2)C(C)O1 (stereo partly drawn)
inactive: activity change, negative = cytotoxicity (C33A) -1.17% [at 6.55 µM] | activity change, negative = cytotoxicity (CAOV3) 6.87% [at 6.55 µM] | activity change, negative = cytotoxicity (CASKI) 1.19% [at 6.55 µM] | activity change, negative = cytotoxicity (Es-2) 0.971% [at 6.55 µM] | activity change, negative = cytotoxicity (HeLa) -3.04% [at 6.55 µM] | activity change, negative = cytotoxicity (Hek293T) -2.25% [at 6.55 µM] | activity change, negative = cytotoxicity (JEG-3) -2.34% [at 6.55 µM] | activity change, negative = cytotoxicity (OV90) -0.788% [at 6.55 µM] | activity change, negative = cytotoxicity (PA-1) -4.15% [at 6.55 µM] | activity change, negative = cytotoxicity (SKOV3) -2.84% [at 6.55 µM] | activity change, negative = cytotoxicity (Tov-21-G) 6.44% [at 6.55 µM] | activity change, negative = cytotoxicity (Tov112D) -0.487% [at 6.55 µM]

O=C1CSc2ccccc2N1Cc1cccc(C(F)(F)F)c1
inactive: Potency (C33A) | Potency (CAOV3) | Potency (CASKI) | Potency (Es-2) | Potency (HeLa) | Potency (Hek293T) | Potency (JEG-3) | Potency (OV90) | Potency (PA-1) | Potency (SKOV3) | Potency (Tov-21-G) | Potency (Tov112D)

O=C1CC2(CCCC2)[C@H](O)C(=O)N1CCCCN1CCN(c2ncccn2)CC1
inactive: Potency (C33A) | Potency (CAOV3) | Potency (CASKI) | Potency (Es-2) | Potency (HeLa) | Potency (Hek293T) | Potency (JEG-3) | Potency (OV90) | Potency (PA-1) | Potency (SKOV3) | Potency (Tov-21-G) | Potency (Tov112D)

Fc1ccc2nc(CCC#Cc3ccccn3)cn2c1
inactive: Potency (C33A) | Potency (CAOV3) | Potency (CASKI) | Potency (Es-2) | Potency (HeLa) | Potency (Hek293T) | Potency (JEG-3) | Potency (OV90) | Potency (PA-1) | Potency (SKOV3) | Potency (Tov-21-G) | Potency (Tov112D)

CC1(C)C2CC=C(COC3OC(COC4OCC(O)(CO)C4O)C(O)C(O)C3O)C1C2 (stereo not drawn)
inactive: Potency (C33A) | Potency (CAOV3) | Potency (CASKI) | Potency (Es-2) | Potency (HeLa) | Potency (Hek293T) | Potency (JEG-3) | Potency (OV90) | Potency (PA-1) | Potency (SKOV3) | Potency (Tov-21-G) | Potency (Tov112D)

C[C@@H]1O[C@@H](O[C@H]2[C@H](O)[C@@H](O[C@@H]3O[C@H](CO)[C@@H](O)[C@H](O[C@@H]4O[C@H](CO)[C@@H](O)[C@H](O)[C@H]4O)[C@H]3O)[C@H](O[C@H]3CC[C@@]4(C)C(=CC[C@@H]5C4CC[C@@]4(C)C5C[C@@H]5OC6(CC[C@@](C)(CO[C@@H]7O[C@H](CO)[C@@H](O)[C@H](O)[C@H]7O)O6)[C@@H](C)[C@@H]54)C3)O[C@@H]2CO)[C@H](O)[C@H](O)[C@H]1OC1OC(CO)C(O)C(O)C1O (stereo partly drawn)
inactive: activity change, negative = cytotoxicity (C33A) 0.138% [at 6.55 µM] | activity change, negative = cytotoxicity (CAOV3) 7.26% [at 6.55 µM] | activity change, negative = cytotoxicity (CASKI) -16.9% [at 6.55 µM] | activity change, negative = cytotoxicity (Es-2) -3.32% [at 6.55 µM] | activity change, negative = cytotoxicity (HeLa) -0.928% [at 6.55 µM] | activity change, negative = cytotoxicity (Hek293T) 3.68% [at 6.55 µM] | activity change, negative = cytotoxicity (JEG-3) 1.09% [at 6.55 µM] | activity change, negative = cytotoxicity (OV90) -1.64% [at 6.55 µM] | activity change, negative = cytotoxicity (PA-1) 10.2% [at 6.55 µM] | activity change, negative = cytotoxicity (SKOV3) -3.09% [at 6.55 µM] | activity change, negative = cytotoxicity (Tov-21-G) -0.0744% [at 6.55 µM] | activity change, negative = cytotoxicity (Tov112D) 5.26% [at 6.55 µM]

Cc1noc(-c2ccc(-c3ccc(CC(=O)O)cc3)cc2)c1NC(=O)O[C@H](C)c1ccccc1
inactive: Potency (C33A) | Potency (CAOV3) | Potency (CASKI) | Potency (Es-2) | Potency (HeLa) | Potency (Hek293T) | Potency (JEG-3) | Potency (OV90) | Potency (PA-1) | Potency (SKOV3) | Potency (Tov-21-G) | Potency (Tov112D)

Cc1cc(=O)oc2c(C=O)c(O)ccc12
inactive: Potency (C33A) | Potency (CAOV3) | Potency (CASKI) | Potency (Es-2) | Potency (HeLa) | Potency (Hek293T) | Potency (JEG-3) | Potency (OV90) | Potency (PA-1) | Potency (SKOV3) | Potency (Tov-21-G) | Potency (Tov112D)

Cc1nc2ccc(Oc3ccc(F)cc3)cc2c(=O)n1C[C@H]1CCCN(C(C)C)C1
inactive: Potency (C33A) | Potency (CAOV3) | Potency (CASKI) | Potency (Es-2) | Potency (HeLa) | Potency (Hek293T) | Potency (JEG-3) | Potency (OV90) | Potency (PA-1) | Potency (SKOV3) | Potency (Tov-21-G) | Potency (Tov112D)

CCc1ccc(Cc2ccc3c(c2)[C@]2(OC3)O[C@H](CO)[C@@H](O)[C@H](O)[C@H]2O)cc1
inactive: Potency (C33A) | Potency (CAOV3) | Potency (CASKI) | Potency (Es-2) | Potency (HeLa) | Potency (Hek293T) | Potency (JEG-3) | Potency (OV90) | Potency (PA-1) | Potency (SKOV3) | Potency (Tov-21-G) | Potency (Tov112D)

C[C@@H]1O[C@@H](O[C@H]2[C@@H]3C=CO[C@@H](O[C@@H]4O[C@H](CO)[C@@H](O)[C@H](O)[C@H]4O)[C@@H]3[C@@]3(CO)O[C@@H]23)[C@H](OC(=O)/C=C/c2ccc(O)c(O)c2)[C@H](O)[C@H]1O
inactive: Potency (C33A) | Potency (CAOV3) | Potency (CASKI) | Potency (Es-2) | Potency (HeLa) | Potency (Hek293T) | Potency (JEG-3) | Potency (OV90) | Potency (PA-1) | Potency (SKOV3) | Potency (Tov-21-G) | Potency (Tov112D)

CC1(C)CCCC2(C)C(CO)C(CO)=CCC12 (stereo not drawn)
inactive: Potency (C33A) | Potency (CAOV3) | Potency (CASKI) | Potency (Es-2) | Potency (HeLa) | Potency (Hek293T) | Potency (JEG-3) | Potency (OV90) | Potency (PA-1) | Potency (SKOV3) | Potency (Tov-21-G) | Potency (Tov112D)

CC1=C(C(=O)O)/C(=C\CO[C@@H]2O[C@H](CO)[C@@H](O)[C@H](O)[C@H]2O)C(OC(=O)/C=C\c2ccc(O)cc2)C1 (stereo partly drawn)
inactive: Potency (C33A) | Potency (CAOV3) | Potency (CASKI) | Potency (Es-2) | Potency (HeLa) | Potency (Hek293T) | Potency (JEG-3) | Potency (OV90) | Potency (PA-1) | Potency (SKOV3) | Potency (Tov-21-G) | Potency (Tov112D)
